According to paper PMC5540273 (PLoS ONE, 2017):

How the values were obtained:
Conditions in all cases: concentration: 1 μM,replicates: in singlicate; n = 1
[1] = system: MAPKAPK5
[2] = system: MARK1
[3] = system: MARK2
[4] = system: MARK3
[5] = system: MARK4
[6] = system: MAST1
[7] = system: T1, MEK1
T1 construct: gene MAP2K1

[8] = system: T2, MEK2
T2 construct: gene MAP2K2

[9] = system: T3, MEK3
T3 construct: gene MAP2K3

[10] = system: T4, MEK4
T4 construct: gene MAP2K4
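Also: KINOMEscan kinase panel screen.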

| SMILES | %Inh [1] | %Inh [2] | %Inh [3] | %Inh [4] | %Inh [5] | %Inh [6] | %Inh [7] | %Inh [8] | %Inh [9] | %Inh [10] |
| --- | --- | --- | --- | --- | --- | --- | --- | --- | --- | --- |
| NC(=O)Nc1sc(-c2ccc(F)cc2)cc1C(N)=O [GW789449] | 0% | 0% | 8% | 0% | 1% | 46% | 30% | 40% | 83% | 24% |
| COc1ccc(Nc2nccc(N3CCC(NC(=O)c4cccc(C#N)c4)C3)n2)cc1 (stereo not shown) [GSK1379730] | 0% | 1% | 0% | 0% | 9% | 0% | 0% | 0% | 0% | 8% |
| Cc1nnc(-c2ccc3occ(-c4ccc(S(C)=O)cc4)c3n2)o1 (stereo not shown) | 0% | 0% | 0% | 0% | 0% | 0% | 0% | 0% | 0% | 0% |
| CC(C)c1nc(-c2cccc(NS(=O)(=O)c3ccccc3)c2)c(-c2ccnc(Nc3ccc4c(c3)CN(C)CC4)n2)s1 [GSK1649598] | 0% | 31% | 0% | 14% | 3% | 0% | 52% | 77% | 17% | 99.5% |
| COc1cc2c(Nc3ccc(NC(=O)c4ccccc4)cc3)ncnc2cc1OCCCN1CCOCC1 [GSK301329] | 0% | 0% | 0% | 0% | 0% | 0% | 86% | 86% | 0% | 5% |
| Cc1n[nH]c2cc(Nc3ccnc(Nc4cccc(CN5CCOCC5)c4)n3)ccc12 [GW682569] | 0% | 4% | 9% | 0% | 0% | 16% | 14% | 0% | 11% | 16% |
| O=C(Nc1cccc(C(F)(F)F)c1)c1cccc(Oc2ccc3nccn3n2)c1 | 51% | 0% | 2% | 9% | 100% | 0% | 0% | 8% | 6% | 31% |
| Cc1ccc2c(-c3ccnc(Nc4ccc(C(F)(F)F)cc4)n3)cnn2n1 [GW819776] | 0% | 17% | 0% | 0% | 32% | 41% | 32% | 40% | 90.7% | 63% |
| C[C@@H]1CCN(C(=O)N2CCCC2)C[C@@H]1N(C)c1ncnc2[nH]ccc12 | 8% | 0% | 50% | 46% | 5% | 0% | 18% | 0% | 29% | 13% |
| C[C@@H]1CNc2c(sc3ccc4nc(-c5ccncc5)ccc4c23)C(=O)N1 | 100% | 0% | 0% | 0% | 0% | 12% | 0% | 0% | 13% | 0% |
| O=C(NOCC1CC1)c1cc(Br)c(F)c(F)c1Nc1ccc(I)cc1Cl | 0% | 0% | 13% | 0% | 0% | 0% | 31% | 58% | 15% | 0% |
| COc1cccc(OC)c1C(=O)Nc1cccc(-c2nn3ccccc3c2-c2ccnc(Nc3cccc(F)c3)n2)c1 [GSK361065] | 8% | 17% | 8% | 7% | 14% | 9% | 28% | 41% | 30% | 0% |
| CC(C(=O)NC1CCN(c2ccnc(Nc3ccc(F)cc3)n2)C1)c1ccc(Cl)cc1 (stereo not shown) [GSK1379713] | 18% | 0% | 0% | 0% | 1% | 11% | 0% | 0% | 0% | 10% |
| Cl.Nc1n[nH]c2cc(-c3ccccn3)ccc12 [GSK2189892] | 0% | 0% | 0% | 10% | 0% | 0% | 2% | 0% | 0% | 5% |
| CC(=O)Nc1nc2cnc(Nc3cc(NC(=O)c4cccc(CC(C)(C)C#N)c4)ccc3C)nc2s1 | 14% | 8% | 3% | 0% | 8% | 53% | 6% | 6% | 0% | 25% |
| CN1CCN(CCNc2nc3cc(Oc4ccc(NC(=O)Nc5cc(C(F)(F)F)ccc5F)cc4)ccc3[nH]2)CC1.Cl.Cl [GW768504] | 0% | 19% | 0% | 12% | 32% | 7% | 0% | 31% | 0% | 0% |
| CN(c1ccc2c(c1)nc(NCc1ccc(F)cc1)n2C)c1ccnc(Nc2ccc(CS(C)(=O)=O)cc2)n1.Cl [GW813244] | 0% | 0% | 0% | 0% | 8% | 19% | 14% | 37% | 27% | 40% |

| SMILES | %Inh [1] | %Inh [2] | %Inh [3] | %Inh [4] | %Inh [5] | %Inh [6] | %Inh [7] | %Inh [8] | %Inh [9] | %Inh [10] |
| --- | --- | --- | --- | --- | --- | --- | --- | --- | --- | --- |
| COc1cc2ncn(-c3cc(OCC4CCCCC4)c(C(N)=O)s3)c2cc1OC [GSK204559] | 0% | 14% | 1% | 0% | 26% | 0% | 0% | 0% | 9% | 13% |
| COC(=O)Nc1nc2cc(Oc3ccc(NC(=O)Nc4cc(C(F)(F)F)ccc4Cl)cc3)ccc2[nH]1.Cl [GW697465] | 0% | 0% | 0% | 0% | 0% | 14% | 25% | 0% | 0% | 4% |
| CS(=O)(=O)c1cccc(CNc2nc(Nc3ccc4c(c3)[C@@H]3C[C@@H]4CNC3=O)ncc2C(F)(F)F)c1 | 0% | 8% | 24% | 67% | 44% | 0% | 39% | 80% | 75% | 89% |
| C[C@@H](Oc1cc(-n2cnc3ccc(-c4ccncc4)cc32)sc1C(N)=O)c1ccccc1Cl [GSK483724] | 0% | 8% | 0% | 0% | 20% | 0% | 49% | 0% | 34% | 37% |
| O=C(Nc1cccc(Oc2ccc3nccn3n2)c1)Nc1cccc(C(F)(F)F)c1 | 0% | 14% | 12% | 0% | 24% | 0% | 0% | 7% | 29% | 0% |
| CC(=O)c1c(-c2ccncc2)[nH]c(-c2ccncc2)c1C [GW493036] | 0% | 0% | 0% | 10% | 0% | 36% | 0% | 0% | 0% | 40% |
| Cn1ccc2ncnc(Oc3ccc(NC(=O)Nc4cccc(C(F)(F)F)c4)c(F)c3)c21 | 0% | 13% | 9% | 8% | 0% | 0% | 0% | 29% | 3% | 0% |
| COc1cccc(CNC(=O)NC2CCN(c3ccnc(Nc4cc(OC)c(OC)c(OC)c4)n3)C2)c1 (stereo not shown) [GSK1379765] | 0% | 0% | 0% | 0% | 1% | 0% | 17% | 5% | 15% | 25% |
| O=C(Nc1ccccc1)c1cccc(Oc2ccc3nccn3n2)c1 | 4% | 0% | 6% | 0% | 10% | 0% | 0% | 6% | 13% | 0% |
| CN(c1cccc(CNc2nc(Nc3ccc4c(c3)CC(=O)N4)ncc2C(F)(F)F)c1)S(C)(=O)=O | 0% | 47% | 39% | 66% | 56% | 0% | 0% | 43% | 62% | 35% |
| C[C@@H](Oc1cc(-n2cnc3cc(-c4ccncc4)ccc32)sc1C(N)=O)c1ccccc1Cl [GSK479719] | 0% | 0% | 100% | 1% | 12% | 0% | 0% | 0% | 0% | 37% |
| CS(=O)(=O)Nc1ccc(-c2ccnc3[nH]ccc23)cc1 [GSK993273] | 0% | 0% | 0% | 0% | 6% | 0% | 60% | 71% | 43% | 67% |
| Cn1ccc2ncnc(Oc3ccc(NC(=O)Nc4cnn(C(C)(C)C)c4)c(Cl)c3)c21 | 0% | 10% | 6% | 0% | 16% | 0% | 0% | 15% | 3% | 0% |
| Nc1nccc(-c2ccc3c(N)n[nH]c3c2)n1 [GSK1034945] | 0% | 0% | 0% | 0% | 7% | 0% | 0% | 0% | 0% | 8% |
| Cn1ccc2ncnc(Oc3ccc(NC(=O)Nc4cccc(C(F)(F)F)c4)c(Cl)c3)c21 | 0% | 0% | 6% | 0% | 0% | 0% | 0% | 25% | 0% | 6% |
| c1ccc(Oc2ccc(Nc3ccnc4ccc(-c5ccccn5)cc34)cc2)cc1 [GW407034] | 0% | 0% | 0% | 0% | 0% | 2% | 85% | 66% | 0% | 16% |
| COc1cccc(C2=C(Nc3cccc(Cl)c3)C(=O)NC2=O)c1 [SB-341556] | 0% | 0% | 0% | 17% | 0% | 0% | 0% | 0% | 15% | 4% |
